Shown is part of a subset that was picked to be rich in hits.
AmpC inh no detg: AmpC beta-lactamase inhibition without detergent. P00811. AmpC nitrocefin hydrolysis, absorbance 480 nm, 0.0001% Triton. Potency, µM (doses to about 57.1 µM), without a hit: top-dose activity change, negative = inhibition, most hits filed as inhibitors. 330,000 compounds, 0.52% hits. AID 485341;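 also: potency is read from the fitted curve at half-maximal effect; plate controls were no compound for no effect and no enzyme for full effect; nearly all actives have a fitted effect of over 20% in size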
Target sequence (P00811 whole entry, looked up): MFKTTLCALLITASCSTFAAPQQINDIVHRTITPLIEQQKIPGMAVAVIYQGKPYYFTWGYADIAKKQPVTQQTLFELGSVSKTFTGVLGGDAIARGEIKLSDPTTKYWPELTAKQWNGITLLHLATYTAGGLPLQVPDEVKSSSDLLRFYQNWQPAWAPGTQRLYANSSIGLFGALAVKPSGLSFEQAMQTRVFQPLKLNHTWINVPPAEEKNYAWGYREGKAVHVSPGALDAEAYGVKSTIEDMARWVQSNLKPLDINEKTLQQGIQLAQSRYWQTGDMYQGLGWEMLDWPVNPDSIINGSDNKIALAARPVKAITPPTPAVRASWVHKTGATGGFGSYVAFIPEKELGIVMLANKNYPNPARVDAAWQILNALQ
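20 mM phosphate pH 7.0 + 0.01% (detergent screen) or 0.0001% Triton X-100; 5.3 nM AmpC reagent; cpd preinc 15 min RT; nitrocefin (800 uM stock) to start; A480 q20 s × 4 min; Activity was normalised to no-enzyme and no-compound control wells.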
Shiga inhibitor: Shiga toxin inhibition; 290,000 compounds, 9.2% hits; AID 2315; inhibition, % at 38.7 µM; Vero cells, Shiga toxin protein synthesis inhibition reporter; in the data active = inhibition mostly above about 28%, no sharp cut-off; inactive = mostly below about 43%; also: 0% is about no effect
CHX counter: counter-screen hit for Shiga toxin inhibitors, cycloheximide; 300,000 compounds, 12% hits; cell reporter, cycloheximide protein synthesis inhibition counterscreen; max response, %; in the data active = max response mostly above about 13%, no sharp cut-off; inactive = mostly below about 14%; also: read at 38.3 µM for the half of the compounds with a filed dose; 0% is about no effect
NS1 inh: inhibitors of influenza NS1 protein function | Potency, µM (top dose mostly 46.1 µM), for inactives: top-dose activity, positive = more growth | 270,000 compounds, 0.4% hits | AID 2326; calls by dose curve; also: potency is read from the fitted curve at half-maximal effect; actives are rising curves; nearly all actives have a fitted effect of over 50% in size
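Read-out: OD600 growth recovery of NS1-expressing budding yeast. Cells grown overnight at 30C in -URA glucose medium, washed, resuspended and diluted 1:100 in 2% galactose assay medium, pH 6.0. Same strain lacking NS1 served as positive control.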
AmpC detergent: AmpC beta-lactamase inhibition with detergent present; P00811; AmpC hydrolysis of nitrocefin, absorbance 480 nm, 0.01% Triton; Potency, µM (titrated, usually from 114 µM), for inactives: at the highest dose activity change, negative = inhibition, hits mostly inhibitors; 370,000 compounds, 0.041% hits; AID 485294;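 also: potency is read from the fitted curve at half-maximal effect; 0% = no-compound wells and -100% = no-enzyme wells; nearly all actives have a fitted effect of over 25% in size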
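20 mM phosphate pH 7.0 + 0.01% (detergent screen) or 0.0001% Triton X-100; 5.3 nM AmpC reagent; cpd preinc 15 min RT; nitrocefin (800 uM stock) to start; A480 q20 s × 4 min; Activity was normalised to no-enzyme and no-compound control wells.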
Starred values were filed as active, the others as inactive; ? = inconclusive; nt = no result shown; ! = not active in a repeat. Unless noted, calls follow the shape of the dose curve; as a rule, active = well fitted curve in the direction sought with a large enough effect; inconclusive = small, poorly fitted or top-dose-only effect, or another doubt; inactive = no such curve, though single readings can be large; an effect the other way counts as inactive or inconclusive.

SMILES | AmpC inh no detg | Shiga inhibitor | CHX counter | NS1 inh | AmpC detergent
COc1cc(Cl)c(C)cc1NC(=O)CNC(=O)Cn1ccc2ccccc2c1=O | nt | nt | nt | nt | -3%
COc1cccc2cc(C(=O)C3=C(O)C(=O)N(c4cc(C)on4)C3c3cccs3)oc12 (stereo not drawn) | -59% | 26 | 9 | 9% | -2%
COc1ccc(NC(=O)c2cc3nc(-c4ccc(Cl)c(Cl)c4)cc(C(F)(F)F)n3n2)c(OC)c1 | nt | nt | nt | nt | -2%
CCC1=[N+](C)CCn2c(C)ccc21 | -17% | -5 | -3 | -45% | ?
O=C(CSc1nc(-c2ccccc2)cs1)NCCN1C(=O)CSC1=O | -9% | 38 | 30* | nt | 2%
OCCCc1ccccc1 | nt | 2 | -6 | nt | nt
COC(=O)c1ccccc1NC(=O)c1nc(-c2ccc(Cl)cc2)n2c1CCCCC2 | nt | nt | nt | nt | 3%
CCOc1ccc(CCNC(=O)c2ccc(C)c(NC3=NC4CS(=O)(=O)CC4S3)c2)cc1 (stereo not drawn) | -7% | -4 | -1 | 1% | -2%
O=C(N/N=C/c1ccoc1)c1cc(Br)ccc1O | 7.9µM* | 57 | 31* | -24% | -8%
O=c1n(Cc2ccc(F)cc2Cl)c2ccccc2c2nc(-c3ccccc3)nn12 | nt | nt | nt | nt | -9%
Fc1cc(F)cc(NC(=S)NN2CCOCC2)c1 | -7% | -3 | 1 | -2% | 4%
COc1ccc(C2c3[nH]c4ccccc4c3CCN2C(=O)c2cn3ccccc3n2)c(F)c1 (stereo not drawn) | 44% | 53* | 30* | 14% | -2%
CC(C(=O)Nc1ccc(N2CCOCC2)cc1)N1C(=O)NC(C)(C)C1=O (stereo not drawn) | -9% | nt | nt | nt | 0%
COC(=O)c1ccccc1OC(=O)c1cc2ccccc2oc1=O | 0% | 52* | 29* | -2% | 3%
O=C(CCC(=O)c1cccs1)NC(c1ccccc1)c1ccccc1 | -25% | 16 | 13 | 13% | -10%
Cc1ccc(NC(=O)CN2C(=O)COc3ccc(S(=O)(=O)N4CCCCCC4)cc32)cc1C | nt | nt | nt | nt | -7%
COc1ccc(COc2ccccc2C(N)=O)cc1F | -14% | 66* | 33* | -3% | -20%
CN1CCN(C(CNC(=O)c2c(F)cccc2F)c2ccc3c(c2)OCO3)CC1 (stereo not drawn) | nt | nt | nt | nt | -8%
Cc1cccc(C)c1NC(=O)CN(C)C(=O)/C=C/c1cccs1 | -21% | -3 | 0 | 16% | -11%
CCOC(=O)CSc1nc2c(sc3cccc(F)c32)c(=O)n1Cc1ccc(OC)cc1 | nt | nt | nt | nt | 1%
Cc1cccc(NC(=O)CSCc2nc3c(nnn3Cc3ccc(F)cc3)c(=O)[nH]2)c1C | 5% | 9 | -1 | -1% | ?
CCCOc1ccc(C(=O)Nc2ccc3c(c2)OCCO3)cc1 | -12% | 73* | 36* | -6% | 2%
Cc1nc2ccccn2c1C(=O)Nc1ccc(Cl)cc1 | 8% | 52 | 24* | -5% | 4%
O=C(c1cc(C2CC2)on1)N1CCN(c2ccccc2)CC1 | 10% | 47* | 24* | 7% | -3%
COCCCNC(=O)c1ccc2nc(Cc3ccc(OC)cc3)oc2c1 | 1% | 111 | 32* | -9% | -12%
SMILES | AmpC inh no detg | Shiga inhibitor | CHX counter | NS1 inh | AmpC detergent
O=C(c1ccc(Cl)cc1)N1CCN(c2ncccn2)CC1 | -7% | -4 | -2 | 3% | -17%
Cc1ccnc(N/C=C(\C#N)c2nc(-c3cccc(Br)c3)cs2)c1 | 55% | 22 | 15* | 11% | -1%
O=C(/C=C/c1cccc(F)c1)Nc1nccs1 | -21% | 117* | 47* | nt | -6%
O=C(Nc1sc2c(c1C(=O)O)CCCCC2)c1ccccc1F | -55% | 109* | 41* | nt | -4%
CCn1c(=S)sc2c(=O)n(CC(=O)Nc3ccc(OC)c(Cl)c3)c(C)nc21 | 6.3µM* | -6 | -8 | 1% | -8%
O=C(Nc1nnc(-c2cccs2)s1)c1cccc(F)c1 | -13% | 59* | 19* | 9% | ?
Cc1cc(N2CCC(C)CC2)nc2ccc(N3C(=O)CCC3=O)cc12 | 3% | 14 | 18* | 3% | -3%
Cn1c(N)c(C(=O)COC(=O)CCC2CCCCC2)c(=O)n(C)c1=O | 69% | -10 | -1 | nt | -2%
Cc1ccc(NC(=O)NCc2nc3ccccc3n2C)cc1 | 50% | 2 | 6 | -5% | -3%
Cc1csc(NC(=O)CSCC(=O)O)c1-c1nc2ccccc2s1 | -24% | -5 | 1 | 10% | -6%
Cc1ccc(C(=O)OCC(=O)Nc2ccc(C(N)=O)cc2)s1 | -15% | nt | nt | nt | -1%
COc1ccc(Cn2c(C3CC3)nc3ccc(NC(=O)C4CC4)cc3c2=O)cc1 | 22% | 84* | 24* | -31% | -11%
CC(C)CCn1cnc2c(cnn2-c2ccc(F)cc2)c1=O | -5% | 60* | 36* | 0% | -5%
CCc1c(O)nc(SCC(=O)Nc2nc3ccccc3s2)n(-c2ccc(C)cc2)c1=O | -27% | 93* | 45* | ? | 9%
COc1ccc(-n2nc(C(=O)NCC(=O)N3CCN(c4ccccn4)CC3)c3ccccc3c2=O)cc1OC | 170% | 26 | 15* | -5% | 3%
Cc1ccc(N=Nc2c(O)n(CN3CCOCC3)c3ccccc23)cc1 | -30% | 106* | 63* | -10% | -7%
COc1ccc(C(=O)COc2ccccc2N2C(=O)C3C4C=CC(C4)C3C2=O)cc1 (stereo not drawn) | -1% | -6 | 2 | 4% | 6%
O=C(NCCS(=O)(=O)c1ccc(Br)cc1)c1ccc(Cl)cc1Cl | -20% | -6 | -2 | 0% | -3%
O=C(N/N=C/c1nn(-c2ccccc2)cc1-c1ccccc1)c1ccncc1 | 145% | 29 | 22 | 1% | ?
Cc1nc(N)sc1-c1csc(Nc2cccc(C(=O)O)c2)n1 | -28% | -9 | -1 | 30% | -11%
COCCNC(=S)N/N=C(\C)c1ccccc1OC | -19% | -2 | -2 | 18% | -11%
CCNC(=S)N/N=C/c1cc(C)n(-c2ccc(Cl)cc2)c1C | 28µM* | 66 | 21* | nt | 1%
CC(=O)c1cccc(OCc2cc(C(=O)N(C)Cc3cnccn3)no2)c1 | -2% | 88* | 51* | 9% | -3%
CCOC(CCNC(=O)c1cn(CC(C)C)c(=O)c2c1c1ccccc1n2C)OCC | -1% | 13 | -1 | 1% | 0%
Cc1ccc2c(c1)cc1c(=O)n(Cc3ccccc3Cl)nc(C)n12 | nt | nt | nt | nt | 16%
SMILES | AmpC inh no detg | Shiga inhibitor | CHX counter | NS1 inh | AmpC detergent
CCCCC(=O)Nc1ccc2c(c1)nc(CCNC(=O)c1ccco1)n2C | -7% | 15 | 15* | -3% | -5%
Cc1ccc2nc(-c3cc(-c4ccccc4)no3)cn2c1 | -25% | 114* | 49* | -25% | -1%
Cn1cccc1C1NC(=O)c2c(sc3c2CCC(C(C)(C)C)C3)N1 (stereo not drawn) | -25% | 29* | 11* | -3% | -21%
CCOc1ccc2nc3sc(C(=O)N4CCN(C)CC4)c(N)c3cc2c1 | 27% | 63 | 17* | -4% | 10%
CCCOc1ccccc1/C=C(\C#N)C(=O)Nc1cccnc1 | -6% | 78* | 34* | -6% | -6%
CCCCN(CCCC)C(=S)N/N=C/c1c(C)[nH]n(-c2ccccc2)c1=O | -22% | -9 | 1 | -59% | 3%
Cc1ccc(-n2nnnc2SCC(=O)NC(C(=O)O)(c2ccccc2)c2ccccc2)cc1C | -34% | -3 | -8 | nt | 3%

Screening data deposited in PubChem by National Center for Advancing Translational Sciences (NCATS).
